Source: PubChem (several laboratories)
Compounds with a hit are over-represented: about 1.6% of the library has one in this group of screens.
VLA-4 inh – inhibition in a human VLA-4 binding assay. P13612. VLA-4 expressing cells, ligand binding flow cytometry. inhibition, % (about 7 µM as worked out from the volumes in the protocol). hit rate 0.2% among 330,000; in the data active = inhibition above about 50%
ATG4B inhibitor – blocks human ATG4B protease cleavage of LC3 substrate. Q9Y4P1. ATG4B cleavage of LC3-PLA2, NBD-HPC fluorescence, 1 h. inhibition, % at 8.33 µM. hit rate 0.51% among 340,000. AID 504462
Target sequence (Q9Y4P1 whole entry, looked up): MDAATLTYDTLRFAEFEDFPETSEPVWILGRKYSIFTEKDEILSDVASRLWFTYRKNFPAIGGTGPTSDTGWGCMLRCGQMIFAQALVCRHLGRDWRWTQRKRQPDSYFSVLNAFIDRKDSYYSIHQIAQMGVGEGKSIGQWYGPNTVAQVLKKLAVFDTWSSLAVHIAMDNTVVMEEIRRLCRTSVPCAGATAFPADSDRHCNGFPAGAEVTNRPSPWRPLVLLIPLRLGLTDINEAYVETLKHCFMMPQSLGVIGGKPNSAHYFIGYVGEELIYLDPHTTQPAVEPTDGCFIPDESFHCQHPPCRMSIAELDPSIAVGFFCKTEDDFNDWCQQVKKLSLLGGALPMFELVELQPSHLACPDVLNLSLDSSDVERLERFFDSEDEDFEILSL
PKA-R1A act – activates the PKA-R1A holoenzyme complex. PKA-R1A dissociation, Cy5-IP20 fluorescence polarization; scaled: DMSO 0%, 113 µM cGMP 100%. hit rate 0.083% among 340,000. P00514+P68181. activation, % at 11.4 µM. AID 504707;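 active = percent activation above the mean of all tested compounds plus 3 SD, cut at about 19% in these data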;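 note: higher means more PKAc released from R1A so a rise in polarization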
PKA-R2B act – activators of human PKA-R2B complex; PKA-R2B holoenzyme dissociation, Cy5-IP20 fluorescence polarization; R2B truncated from residue 108, S112A mutant; 0% DMSO only, 100% 113 µM cGMP; activation, % at 11.4 µM; P22694+P31323; hit rate 0.079% among 340,000;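 active = activation above a cutoff set at the mean over all compounds plus 3 SD, cut at about 18% in these data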;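 note: higher means more holoenzyme dissociation and a rise in polarization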
NRP1-CendR mod – alters CendR peptide binding to human NRP-1 | inhibition, % at 25 µM | FAM-RPARPAR peptide binding to NRP-1, fluorescence polarization | hit rate 0.85% among 360,000;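 active = inhibition or corrected inhibition above about 18%, plus a signal ratio from 0.5 to 1.5, limit read from the data, passing the limit was not always enough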
VLA-4 allo CP – human VLA-4 allosteric modulation in cherry picked compounds. shares compounds with VLA-4 inh. hit rate 2% among 1,300. AID 2813. inhibition, % at 6.7 µM. U937 cells, HUTS-21 LIBS mAb binding, flow cytometry; LDV ligand present at threefold Kd;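 note: 0% = ligand without compound and 100% = no ligand background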
An asterisk follows results filed as active; nt = no result shown. Cut-off read from the data, not from the text of the source, unless noted: active = inhibition above about 40%; inactive = the rest.

SMILES	VLA-4 inh	ATG4B inhibitor	PKA-R1A act	PKA-R2B act	NRP1-CendR mod	VLA-4 allo CP
CCC(C)C(NC(=O)C1CCC(C)CC1)C(=O)Nc1ccc(OC)cc1 (stereo not drawn)	-0.3	-0.9	0.1	-8.1	2.6	nt
O=C(Nc1ccc(Cl)c(Cl)c1)OCc1cnc(Cl)s1	2.2	3.0	-5.3	6.8	0.1	10.0
Cc1ccc(S(=O)(=O)N(C)C)cc1NC(=O)C(C)OC(=O)CC1CC2CCC1C2 (stereo not drawn)	nt	nt	-1.4	-6.1	-7.6	nt
CN(C)C(=O)CSc1n[nH]c(=O)n1CCc1ccccc1	12.7	-0.6	0.3	3.2	4.8	nt
CCC(C(=O)OCC(=O)C1(O)CCC2C3CCC4=CC(=O)CCC4(C)C3C(O)CC21C)C(C)C (stereo not drawn)	nt	-0.7	-2.2	0.3	-1.6	nt
Cc1ccc(C(=O)CSc2nnc(-c3snnc3C)n2C2CC2)cc1	1.9	-2.5	-2.1	0.2	0.9	nt
COc1ccc(CNC(=O)CCCn2nc([N+](=O)[O-])cc2C)cc1	-5.8	-3.3	-10.6	1.1	1.4	nt
C=CCNC(=O)c1ccccc1NC(=O)COc1ccc(OC)cc1	7.0	-6.8	-0.9	-17.8	-3.8	1.8
COCc1c(C(=O)N2CCN(Cc3ccc(C#N)cc3)CC2)oc2ccccc12	14.6	-12.8	-1.2	0.8	2.7	nt
CCCCN1C(=O)C(CC(=O)NCc2cccc3ccccc23)CC(C(=O)N2CCCCCC2)=C1C (stereo not drawn)	nt	nt	nt	nt	-1.8	nt
Cc1cc(NC(=O)CSc2ccc3nnc(-c4ccc(Cl)cc4)n3n2)no1	-0.7	-12.2	0.9	2.0	4.0	4.4
C(=N\Nc1nc(N2CCOCC2)nc(N2CCOCC2)n1)/c1ccco1	1.8	nt	nt	nt	nt	nt
O=S1(=O)N[C@@H](Cc2ccccc2)COc2cccc(N3CCC[C@H]3CO)c21	nt	nt	nt	nt	-5.7	nt
N=C(N)N=Nc1c(O)[nH]c2ccc(Br)cc12	53.4*	-0.2	4.3	-3.4	1.1	0.0
CS(=O)(=O)c1cccc(C(=O)NCc2ccc(F)cc2)c1	93.4*	-8.6	-3.6	-2.3	14.8	-5.8
Oc1cc(O)c(CN2CCOCC2)cc1CN1CCOCC1	nt	-3.4	-9.2	4.0	4.8	nt
COC(=O)c1ccsc1NC(=O)CN1C(=O)CCC1=O	51.8*	-11.3	-10.3	-10.5	3.2	-0.2
Oc1ccc(CCc2ccccn2)cc1	nt	nt	10.1	8.2	-9.5	nt
CCC(=O)N(Cc1ccco1)c1nc(-c2ccccc2)cs1	0.1	-7.0	-15.7	-7.6	-5.4	nt
COc1ccc(-c2nnc3ccc(SCC(N)=O)nn23)cc1OC	6.1	14.5	-4.8	1.8	-8.9	nt
COc1ccc(CNC(=O)N2CCN(c3ccccc3OC)CC2)cc1	-4.5	-1.8	4.7	-1.1	13.9	nt
FC(F)(F)c1ccccc1Cc1c(-c2ccccc2)nc2ccc(Br)cn12	nt	nt	nt	nt	-12.9	nt
O=C(Nc1ccc(Cl)c(Cl)c1)OCc1cncs1	4.3	-5.4	-17.6	-1.6	1.9	-3.2
CC(C)=CC(=O)Nc1ccc(S(=O)(=O)Nc2ccccn2)cc1	5.2	-7.2	-5.7	-1.9	0.2	nt
COc1ccc2[nH]c3c(Cl)ncnc3c2c1	48.0	3.7	-17.7	-1.3	0.1	-6.1
COc1cccc(C(C(=O)NC2CCCCC2)N(C(=O)Cc2cccs2)c2ccc(-n3cnnn3)c(OC)c2)c1 (stereo not drawn)	54.0*	-9.5	0.0	9.3	-1.5	-3.5
CCN(CC(=O)NCc1cccs1)C(=O)c1ccc(-c2cccc(C(F)(F)F)c2)o1	53.3*	-9.3	-1.9	-2.7	20.0	4.0
CCN(C[C@H]1N[C@@](Cc2ccccc2)(C(=O)OC)[C@H]2C(=O)N(Cc3ccccc3)C(=O)[C@@H]12)C(=O)COc1ccccc1	55.6*	1.6	0.1	-4.6	-8.0	2.9
O=C(C[C@@H]1C=C[C@@H](NC(=O)C2CC2)[C@@H](CO)O1)NCc1ccccc1Cl	nt	nt	nt	nt	14.6	nt
